Hit rate of the full screen: of about 100,000 compounds, about 770 (0.77%) were called active. This is one part of a sample in which actives are shown more often than they occur. Cut-off read from the data, not from the text of the source: active = inhibition above about 50%; inactive = the rest.
target: Gag-Pol polyprotein (Human immunodeficiency virus type 1 group M subtype B (isolate HXB2)) (UniProt P04585); test: RNase H inhibition, HIV 1 Gag Pol polyprotein, FRET biochemical assay, screening (AID 372); conditions: HIV-1 RT RNase H, FRET RNA/DNA substrate fluorescence; at 10 µM; stronger effect = higher value

Structure (SMILES) | inhibition
CN1C(=O)C(=Cc2ccco2)C(=O)N(C)C1=S | 61% (active)
CNC(=O)OCCc1ccc(-c2ccccc2)o1 | 4% (inactive)
O=C(/C=C/c1ccccc1)Nc1ccc(-c2nnc(-c3ccco3)o2)cc1 | 0% (inactive)
Cc1ccc(N2C(=O)NC(=O)/C(=C\c3cccc(C(F)(F)F)c3)C2=O)cc1C | 5% (inactive)
Cn1c(O)c(N=NC(=O)C2COc3cc4ccccc4cc3O2)c2ccccc21 (stereo unspecified) | 50% (active)
CCOC(=O)C1=C(C)N=c2s/c(=C\c3ccc(-c4ccc(Br)cc4[N+](=O)[O-])o3)c(=O)n2C1c1ccccc1 (stereo unspecified) | 48% (inactive)
Cc1ccccc1Cn1cc(C=C2C(=O)NC(=O)NC2=O)c2ccccc21 | 43% (inactive)
O=C(NC(=S)Nc1ccc(-c2nc3ccccc3s2)c(O)c1)c1cccs1 | 56% (active)
Oc1cc(-c2ccccc2)c2c(c1)C1CCCCC1(N1CCOCC1)O2 (stereo unspecified) | 0% (inactive)
O=C(O)c1ccc(Oc2ccc3c(c2)C(=O)N(c2ccc([N+](=O)[O-])cc2)C3=O)cc1 | 3% (inactive)
O=[N+]([O-])c1ccc(N/N=C/c2ccc(O)c(O)c2)cc1 | 57% (active)
CCOC(=O)COc1ccc(C=O)cc1OCC | 0% (inactive)
O=C(NC(=S)Nc1ccc(O)c(-c2nc3ccccc3o2)c1)c1ccc([N+](=O)[O-])cc1 | 9% (inactive)
CC1=NN(c2ccccc2)C(=O)C1C(c1ccc([N+](=O)[O-])cc1)C1C(=O)N(c2ccccc2)N=C1C (stereo unspecified) | 4% (inactive)
O=C(N/N=C/c1ccc([N+](=O)[O-])cc1)c1cc(-c2ccc3ccccc3c2)n[nH]1 | 50% (active)
O=c1[nH]n(-c2ccccc2)c(O)c1/C=C1\C=Nc2ccccc21 | 10% (inactive)
CCOC(=O)c1ccccc1NC(=O)COc1ccc(Cl)cc1C | 50% (active)
O=S(=O)(Nc1cccc(I)c1)c1ccccc1 | 0% (inactive)
Cc1ccc2oc(-c3ccc(NC(=O)c4ccc(C)c(C)c4)cc3)nc2c1 | 20% (inactive)
O=C(NC(=S)Nc1ccc(-c2nc3ccccc3o2)cc1)c1cccs1 | 55% (active)
COc1cc([N+](=O)[O-])ccc1NC(=O)c1cc(Cl)ccc1Cl | 22% (inactive)

Structure (SMILES) | inhibition
O=C(N/N=C/c1ccc(O)c(O)c1)c1ccc([N+](=O)[O-])cc1 | 51% (active)
COc1ccc(Cc2ccc(OC)cc2)cc1 | 5% (inactive)
Cc1ccc(Cl)cc1NC(=O)C(=O)NN=C1CCN(C)CC1 | 0% (inactive)
C=CCNC(=O)Nc1ccc2nc3c4ccccc4c4ccccc4c3nc2c1 | 51% (active)
CC(C)C(NC(=O)CN(c1ccccc1F)S(C)(=O)=O)C(C)C | 11% (inactive)
COc1ccccc1NC(=O)CN(c1ccc(Cl)cc1Cl)S(=O)(=O)c1ccccc1 | 13% (inactive)
Oc1c(Br)cc(Cl)cc1/C=C/c1ccc2cccc(O)c2n1 | 15% (inactive)
CCOc1ccc(N(CC(=O)Nc2cccc(C(C)=O)c2)S(C)(=O)=O)cc1 | 51% (active)
Cc1ccc(C(=O)NC(=S)Nc2ccc(-c3nc4ccccc4s3)cc2)cc1C | 35% (inactive)
O=S(=O)(Nc1cccc(F)c1)c1ccc2ccccc2c1 | 27% (inactive)
CCCCc1ccc(/C(C)=N/Nc2cc(-n3cc(C)cn3)ncn2)cc1 | 0% (inactive)
O=C1NC(=Nc2ccc(F)cc2)S/C1=C/c1cccc(Br)c1 | 40% (inactive)
O=c1[nH]c2ccccc2c(O)c1-c1ccccc1[N+](=O)[O-] | 1% (inactive)
Cc1ccc(/C=C2\C(=O)NC(=S)N(c3ccc(Cl)c(Cl)c3)C2=O)o1 | 11% (inactive)
CCOC(=O)c1cc(-c2ccccc2)sc1NC(=O)c1ccc([N+](=O)[O-])cc1 | 22% (inactive)
Cc1cc(NC(=O)c2ccc(I)cc2)ccc1NC(=O)c1ccccc1 | 50% (active)
COC(=O)c1ccc(-c2ccc(/C=C3/SC(=S)N(c4ccccc4)C3=O)o2)cc1 | 4% (inactive)
COc1ccc(-c2csc(/C(C#N)=C\Nc3cccc(C)c3C)n2)cc1OC | 17% (inactive)
CCCOc1ccc2ccccc2c1C=C1C(=O)NC(=S)NC1=O | 23% (inactive)
CCCc1cc2c(-c3ccccc3)cc(=O)oc2cc1OCC | 22% (inactive)
O=C(Nc1ccccc1Cl)ON=C1c2ccccc2-c2ccccc21 | 43% (inactive)

Structure (SMILES) | inhibition
CCOC(=O)c1sc(N/N=C/c2ccccc2)nc1C | 47% (inactive)
Cc1ccc(C)n1-c1ccc(CC(=O)O)cc1 | 47% (inactive)
COc1cc(/C=C2/SC(N)=NC2=O)ccc1OCc1ccccc1[N+](=O)[O-] | 39% (inactive)
O=C1NC(=O)N(c2ccccc2)C(=O)/C1=C\c1cccc(OCc2ccc(F)cc2)c1 | 9% (inactive)
COc1cc(/C=C2\SC(=S)NC2=O)ccc1OCCOc1ccccc1Cl | 51% (active)
COc1ccc(C(=O)NC(=S)Nc2ccc(-c3nc4cc(C)ccc4o3)cc2)cc1Br | 21% (inactive)
Cc1ccc(N2C(=O)c3ccc(-c4nc5ccccc5c(=O)o4)cc3C2=O)c(C)c1 | 5% (inactive)
CC(=O)N/C(=C\c1ccccc1)C(=O)NCC(=O)O | 6% (inactive)
COc1ccccc1/C=C1/SC(=NCc2ccccc2)N(Cc2ccccc2)C1=O | 28% (inactive)
CCN(CC)S(=O)(=O)c1cc(-c2nnc(-c3ccc(C)cc3)o2)ccc1C | 3% (inactive)
Cc1cc2nn(-c3ccccc3)nc2cc1NC(=O)c1ccc(Cl)cc1Cl | 41% (inactive)
Cc1cc(/C=C2/SC(=S)NC2=O)c(C)n1-c1cccc(Cl)c1 | 8% (inactive)
O=C(Oc1ccc(Cl)cc1)c1ccc(Cl)cc1 | 11% (inactive)
CCn1c(NC(=O)c2ccc(Cl)cc2)nc2ccccc21 | 4% (inactive)
O=C(O)c1c(-c2ccccc2)oc2ccc(OCc3ccccc3)cc12 | 0% (inactive)
CCOC(=O)c1sc(NC(=O)c2cc(Cl)ccc2OC)c(C(N)=O)c1C | 2% (inactive)
Cc1ccc(NCC(=O)N/N=C\c2c(Br)cc(Br)c(O)c2Br)cc1 | 17% (inactive)
CC(Nc1cc(N2CCN(C)CC2)ccc1[N+](=O)[O-])c1ccc(Br)cc1 (stereo unspecified) | 9% (inactive)
COc1ccccc1CC(=O)Nc1cccc(C)c1 | 0% (inactive)

— PubChem BioAssay AID372 (MTDP, 2006)
